From the supplement of paper PMC11732987, “Enantioselective OTUD7B fragment discovery through chemoproteomics screening and high-throughput optimisation” (Communications Chemistry, 2025)

How the values were obtained:
Assay in all cases: log2 ratio of Biotin-Ahx-Ub-VS probe labelling (fragment/DMSO); higher = less target engagement (more negative = stronger competition), active = hit call of the paper (q ≤ 0.05, log2 ratio ≤ -1)
Details in all cases: compound concentration: 200 uM; treatment time: 3 h
USP19 = target: T1, USP19 (UniProt O94966)
T1 sequence (whole entry): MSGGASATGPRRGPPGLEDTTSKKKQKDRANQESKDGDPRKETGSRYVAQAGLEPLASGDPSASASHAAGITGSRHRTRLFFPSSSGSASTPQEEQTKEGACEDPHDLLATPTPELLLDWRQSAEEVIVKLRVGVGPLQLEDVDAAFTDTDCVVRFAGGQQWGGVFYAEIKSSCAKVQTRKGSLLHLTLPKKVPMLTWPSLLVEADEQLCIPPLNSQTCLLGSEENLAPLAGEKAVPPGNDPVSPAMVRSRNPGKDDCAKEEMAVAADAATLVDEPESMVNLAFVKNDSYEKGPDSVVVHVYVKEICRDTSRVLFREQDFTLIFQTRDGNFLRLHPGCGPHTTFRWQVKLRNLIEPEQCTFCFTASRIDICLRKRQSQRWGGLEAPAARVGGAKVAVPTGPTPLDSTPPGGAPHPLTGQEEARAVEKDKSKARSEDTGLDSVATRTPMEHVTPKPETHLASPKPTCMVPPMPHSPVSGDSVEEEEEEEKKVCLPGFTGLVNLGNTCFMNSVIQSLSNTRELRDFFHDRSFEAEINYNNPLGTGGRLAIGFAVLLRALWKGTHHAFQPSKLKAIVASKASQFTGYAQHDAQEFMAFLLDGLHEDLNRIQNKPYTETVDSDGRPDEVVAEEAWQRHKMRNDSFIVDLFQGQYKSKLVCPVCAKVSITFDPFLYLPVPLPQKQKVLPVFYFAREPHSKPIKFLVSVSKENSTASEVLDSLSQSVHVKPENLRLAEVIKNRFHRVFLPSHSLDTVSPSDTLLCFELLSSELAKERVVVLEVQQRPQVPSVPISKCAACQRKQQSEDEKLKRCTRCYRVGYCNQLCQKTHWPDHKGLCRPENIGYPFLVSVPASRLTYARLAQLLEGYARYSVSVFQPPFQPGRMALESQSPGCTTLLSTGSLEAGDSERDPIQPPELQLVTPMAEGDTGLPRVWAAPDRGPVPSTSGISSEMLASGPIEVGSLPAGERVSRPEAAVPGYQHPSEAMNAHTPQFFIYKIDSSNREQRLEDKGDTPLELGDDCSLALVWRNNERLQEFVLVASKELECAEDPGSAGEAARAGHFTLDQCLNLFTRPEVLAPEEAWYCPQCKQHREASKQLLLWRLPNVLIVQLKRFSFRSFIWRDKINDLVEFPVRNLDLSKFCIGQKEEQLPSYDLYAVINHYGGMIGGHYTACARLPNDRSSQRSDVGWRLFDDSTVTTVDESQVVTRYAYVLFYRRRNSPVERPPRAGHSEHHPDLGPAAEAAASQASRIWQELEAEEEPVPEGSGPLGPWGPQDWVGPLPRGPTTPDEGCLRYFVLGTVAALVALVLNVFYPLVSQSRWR
In short: (§1)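 HEK293T lysate, 495 µg per sample in Tris/CHAPS/IGEPAL buffer with protease inhibitors, was treated in triplicate with fragment at 200 µM or vehicle for 3 h and then with Biotin-Ahx-Ub-VS at 0.5 µM final for 1 h. Labelled DUBs were NeutrAvidin-enriched, digested with LysC and trypsin, and run by diaPASEF LC-MS/MS. Spectronaut label-free quantities were global-median-normalised, and values are average log2 fragment/vehicle ratios by unpaired t-test on proteins with ≥2 unique peptides.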

USP22 = target: T2, USP22 (UniProt Q9UPT9)
T2 sequence (whole entry): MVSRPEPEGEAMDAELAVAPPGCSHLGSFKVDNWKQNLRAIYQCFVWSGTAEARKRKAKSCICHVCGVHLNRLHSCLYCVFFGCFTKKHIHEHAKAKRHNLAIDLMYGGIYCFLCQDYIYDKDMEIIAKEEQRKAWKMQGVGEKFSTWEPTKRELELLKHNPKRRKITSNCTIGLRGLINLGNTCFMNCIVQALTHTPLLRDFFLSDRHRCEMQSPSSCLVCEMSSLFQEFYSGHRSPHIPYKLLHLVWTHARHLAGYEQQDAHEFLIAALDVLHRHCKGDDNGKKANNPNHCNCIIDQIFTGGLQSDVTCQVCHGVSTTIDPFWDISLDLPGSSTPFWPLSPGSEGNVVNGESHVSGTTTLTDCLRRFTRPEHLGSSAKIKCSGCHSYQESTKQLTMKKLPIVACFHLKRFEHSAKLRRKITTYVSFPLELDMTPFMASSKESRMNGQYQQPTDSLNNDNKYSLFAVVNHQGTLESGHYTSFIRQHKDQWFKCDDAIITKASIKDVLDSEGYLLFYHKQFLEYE
In short: as §1

USP24 = USP24 (UniProt Q9UPU5)
In short: as §1

USP25 = target: T3, USP25 (UniProt Q9UHP3)
T3 sequence (whole entry): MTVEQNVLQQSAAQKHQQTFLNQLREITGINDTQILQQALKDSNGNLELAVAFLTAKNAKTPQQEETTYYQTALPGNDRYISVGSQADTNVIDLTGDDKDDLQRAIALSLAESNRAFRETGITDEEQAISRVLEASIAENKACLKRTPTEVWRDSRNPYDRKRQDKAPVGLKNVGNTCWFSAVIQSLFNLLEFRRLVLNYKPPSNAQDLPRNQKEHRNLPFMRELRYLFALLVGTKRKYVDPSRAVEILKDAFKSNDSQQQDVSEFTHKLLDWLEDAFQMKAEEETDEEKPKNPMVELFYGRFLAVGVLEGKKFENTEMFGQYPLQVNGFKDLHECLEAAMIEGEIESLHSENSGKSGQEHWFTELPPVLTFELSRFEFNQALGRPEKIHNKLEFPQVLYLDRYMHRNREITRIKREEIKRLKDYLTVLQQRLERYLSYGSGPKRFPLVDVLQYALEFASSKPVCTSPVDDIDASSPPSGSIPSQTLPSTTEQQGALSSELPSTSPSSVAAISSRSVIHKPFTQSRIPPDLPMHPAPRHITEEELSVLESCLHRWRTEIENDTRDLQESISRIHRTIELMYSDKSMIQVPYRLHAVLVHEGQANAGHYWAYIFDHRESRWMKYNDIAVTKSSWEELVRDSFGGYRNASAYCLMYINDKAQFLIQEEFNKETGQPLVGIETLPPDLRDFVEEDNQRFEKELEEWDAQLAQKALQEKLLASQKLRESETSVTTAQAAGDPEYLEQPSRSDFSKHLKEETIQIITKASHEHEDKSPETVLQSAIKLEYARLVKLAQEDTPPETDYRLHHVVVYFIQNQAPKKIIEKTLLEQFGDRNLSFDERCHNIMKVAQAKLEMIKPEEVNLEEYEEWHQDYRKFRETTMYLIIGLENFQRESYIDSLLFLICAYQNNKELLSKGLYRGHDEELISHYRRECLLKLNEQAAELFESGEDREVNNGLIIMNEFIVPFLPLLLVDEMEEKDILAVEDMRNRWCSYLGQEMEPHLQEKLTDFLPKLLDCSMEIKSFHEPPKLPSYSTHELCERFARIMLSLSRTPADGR
In short: as §1

USP28 = target: T4, USP28 (UniProt Q96RU2)
T4 sequence (whole entry): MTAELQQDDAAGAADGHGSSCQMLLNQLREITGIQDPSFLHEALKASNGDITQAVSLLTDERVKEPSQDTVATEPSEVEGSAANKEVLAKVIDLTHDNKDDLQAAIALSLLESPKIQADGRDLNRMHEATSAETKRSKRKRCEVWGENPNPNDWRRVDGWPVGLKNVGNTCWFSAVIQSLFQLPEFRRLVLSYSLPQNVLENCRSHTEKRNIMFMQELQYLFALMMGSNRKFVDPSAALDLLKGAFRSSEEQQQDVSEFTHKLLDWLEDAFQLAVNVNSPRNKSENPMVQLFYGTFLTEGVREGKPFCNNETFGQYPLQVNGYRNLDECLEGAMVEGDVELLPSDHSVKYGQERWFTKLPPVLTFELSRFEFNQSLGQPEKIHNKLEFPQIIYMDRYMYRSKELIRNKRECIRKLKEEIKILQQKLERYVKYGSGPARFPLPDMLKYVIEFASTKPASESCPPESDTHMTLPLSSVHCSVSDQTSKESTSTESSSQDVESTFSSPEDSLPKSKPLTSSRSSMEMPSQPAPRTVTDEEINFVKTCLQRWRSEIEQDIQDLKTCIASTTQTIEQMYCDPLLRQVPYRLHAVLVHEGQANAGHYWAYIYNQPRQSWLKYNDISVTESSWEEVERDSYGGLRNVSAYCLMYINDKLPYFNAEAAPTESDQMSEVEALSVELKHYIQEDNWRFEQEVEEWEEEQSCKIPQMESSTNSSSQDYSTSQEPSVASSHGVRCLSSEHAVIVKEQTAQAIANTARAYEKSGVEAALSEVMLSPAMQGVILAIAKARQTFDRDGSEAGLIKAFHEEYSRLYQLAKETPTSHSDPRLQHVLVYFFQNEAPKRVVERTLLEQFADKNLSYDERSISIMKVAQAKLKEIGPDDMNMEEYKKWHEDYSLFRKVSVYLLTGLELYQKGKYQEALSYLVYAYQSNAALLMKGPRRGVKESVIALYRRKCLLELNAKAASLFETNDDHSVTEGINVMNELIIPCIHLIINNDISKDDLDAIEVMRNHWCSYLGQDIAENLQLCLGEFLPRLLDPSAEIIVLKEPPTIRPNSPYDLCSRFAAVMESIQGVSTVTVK
In short: as §1

Measured: log2 ratio of Biotin-Ahx-Ub-VS probe labelling

Chain of USP24 (Q9UPU5 whole entry): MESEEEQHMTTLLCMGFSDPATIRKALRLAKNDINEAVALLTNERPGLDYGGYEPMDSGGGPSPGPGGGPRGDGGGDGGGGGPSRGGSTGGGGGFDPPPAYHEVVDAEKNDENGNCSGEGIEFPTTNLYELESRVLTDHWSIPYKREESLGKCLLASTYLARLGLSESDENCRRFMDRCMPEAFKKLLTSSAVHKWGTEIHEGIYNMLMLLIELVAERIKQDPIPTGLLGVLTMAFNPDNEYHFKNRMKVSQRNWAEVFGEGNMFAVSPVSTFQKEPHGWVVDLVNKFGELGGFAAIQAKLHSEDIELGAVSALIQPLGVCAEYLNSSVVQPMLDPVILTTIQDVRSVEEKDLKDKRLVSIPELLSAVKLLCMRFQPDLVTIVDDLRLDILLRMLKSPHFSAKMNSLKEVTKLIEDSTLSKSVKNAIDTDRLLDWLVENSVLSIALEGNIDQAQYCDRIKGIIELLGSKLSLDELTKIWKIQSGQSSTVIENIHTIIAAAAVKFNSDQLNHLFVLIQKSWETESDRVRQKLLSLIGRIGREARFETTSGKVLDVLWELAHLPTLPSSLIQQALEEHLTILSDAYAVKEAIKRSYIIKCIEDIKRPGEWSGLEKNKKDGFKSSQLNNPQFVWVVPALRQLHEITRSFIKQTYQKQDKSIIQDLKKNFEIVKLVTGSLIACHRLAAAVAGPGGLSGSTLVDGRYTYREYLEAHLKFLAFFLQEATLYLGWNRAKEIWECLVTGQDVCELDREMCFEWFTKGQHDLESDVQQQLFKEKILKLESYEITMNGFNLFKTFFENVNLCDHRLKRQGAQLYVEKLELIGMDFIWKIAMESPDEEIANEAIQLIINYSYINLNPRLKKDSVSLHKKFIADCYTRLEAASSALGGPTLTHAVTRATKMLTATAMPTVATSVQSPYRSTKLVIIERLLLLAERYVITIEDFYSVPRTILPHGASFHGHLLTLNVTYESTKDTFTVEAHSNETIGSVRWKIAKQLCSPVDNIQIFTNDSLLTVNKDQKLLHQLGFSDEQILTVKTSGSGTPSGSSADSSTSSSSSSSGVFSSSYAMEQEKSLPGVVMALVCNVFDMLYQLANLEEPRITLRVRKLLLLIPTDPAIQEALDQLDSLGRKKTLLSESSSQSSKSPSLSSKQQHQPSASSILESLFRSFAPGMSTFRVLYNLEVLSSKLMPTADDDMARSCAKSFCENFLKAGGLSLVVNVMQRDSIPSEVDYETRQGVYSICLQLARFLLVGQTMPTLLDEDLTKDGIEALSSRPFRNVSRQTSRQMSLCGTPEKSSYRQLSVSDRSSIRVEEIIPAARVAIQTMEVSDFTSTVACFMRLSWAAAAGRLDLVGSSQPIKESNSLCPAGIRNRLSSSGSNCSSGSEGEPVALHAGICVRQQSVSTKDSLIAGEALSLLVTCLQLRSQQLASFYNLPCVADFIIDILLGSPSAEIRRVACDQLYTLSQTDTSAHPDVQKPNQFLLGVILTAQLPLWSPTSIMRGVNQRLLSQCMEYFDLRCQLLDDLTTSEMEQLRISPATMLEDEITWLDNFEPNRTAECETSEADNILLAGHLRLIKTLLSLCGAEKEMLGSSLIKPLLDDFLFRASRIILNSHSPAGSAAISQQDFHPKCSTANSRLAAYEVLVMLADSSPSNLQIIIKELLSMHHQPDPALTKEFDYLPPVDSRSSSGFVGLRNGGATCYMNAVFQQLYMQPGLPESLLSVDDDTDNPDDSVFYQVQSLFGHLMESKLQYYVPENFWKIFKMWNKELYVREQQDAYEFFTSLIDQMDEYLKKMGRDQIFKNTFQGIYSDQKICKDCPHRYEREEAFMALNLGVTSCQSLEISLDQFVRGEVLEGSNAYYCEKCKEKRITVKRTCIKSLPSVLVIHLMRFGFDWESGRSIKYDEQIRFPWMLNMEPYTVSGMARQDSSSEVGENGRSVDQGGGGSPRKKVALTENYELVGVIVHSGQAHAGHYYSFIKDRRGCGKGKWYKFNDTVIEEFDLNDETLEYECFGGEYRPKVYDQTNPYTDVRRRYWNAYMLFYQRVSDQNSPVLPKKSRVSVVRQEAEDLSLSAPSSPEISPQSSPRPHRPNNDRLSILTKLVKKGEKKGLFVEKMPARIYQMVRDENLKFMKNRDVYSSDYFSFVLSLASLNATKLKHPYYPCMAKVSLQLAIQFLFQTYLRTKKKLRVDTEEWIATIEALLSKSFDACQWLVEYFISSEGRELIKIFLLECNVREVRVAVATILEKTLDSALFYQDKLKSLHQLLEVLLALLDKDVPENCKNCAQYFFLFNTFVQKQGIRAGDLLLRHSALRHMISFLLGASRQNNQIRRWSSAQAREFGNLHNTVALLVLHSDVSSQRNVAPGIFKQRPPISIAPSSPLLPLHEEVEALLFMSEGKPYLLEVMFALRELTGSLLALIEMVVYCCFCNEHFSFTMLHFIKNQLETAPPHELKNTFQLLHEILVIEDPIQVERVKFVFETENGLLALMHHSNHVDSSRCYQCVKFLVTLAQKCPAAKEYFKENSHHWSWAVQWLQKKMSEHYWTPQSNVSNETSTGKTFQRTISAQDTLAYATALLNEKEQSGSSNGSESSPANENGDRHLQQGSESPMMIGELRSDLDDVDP

Cc1ccc(N(C(=O)CCl)C2C=CS(=O)(=O)C2)cc1 (stereo not given)
inactive: USP19 0.0392 | USP22 0.0416 | USP24 -0.681 | USP25 0.0868 | USP28 -0.13
